The list is not random: actives were taken first. Their share in the collection is about 1.3%.
MEX-5 binding = C. elegans MEX-5 TCR-2 RNA binding activity; Q9XUB2; MEX-5/FITC-TCR2 RNA binding, fluorescence polarization; stronger effect = lower value; activity score (negative = inhibition of binding), % at 10 µM; 300,000 compounds, 0.38% hits;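 active = inhibition past about -25% in most replicates, and total fluorescence under double the plate's negative control median, limit read from the data; inconclusive = replicates evenly split on the limit, or fluorescence at least double controls; inactive = too little inhibition in most replicates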
Bcl-xL primary = blocks human Bcl-xL binding to Bim BH3 peptide | 320,000 compounds, 0.7% hits | GST-Bcl-xL / FITC-Bim BH3 peptide fluorescence polarization | Q07817 | inhibition, % at 10.9 µM;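 active = inhibition above the mean of all tested compounds plus 3 SD, cutoff set per campaign, cut at about 30% in these data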;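 also: inhibitors lower millipolarization by displacing the labeled peptide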
Target sequence (Q07817 whole entry, looked up): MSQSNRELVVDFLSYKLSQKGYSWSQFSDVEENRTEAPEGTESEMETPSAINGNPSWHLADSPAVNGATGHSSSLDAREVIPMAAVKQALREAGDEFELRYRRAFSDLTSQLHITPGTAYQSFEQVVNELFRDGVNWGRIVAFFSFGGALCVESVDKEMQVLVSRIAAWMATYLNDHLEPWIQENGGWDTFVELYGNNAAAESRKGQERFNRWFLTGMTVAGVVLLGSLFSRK
EBV gp42 block = EBV gp42 inhibition | Q1HVG2 | Fluorescence polarization binding assay, mP read-out | inhibition, % (tested at 21.74 µM) | 220,000 compounds, 0.42% hits; in the data active = inhibition above about 50%
Target sequence (Q1HVG2 whole entry, looked up): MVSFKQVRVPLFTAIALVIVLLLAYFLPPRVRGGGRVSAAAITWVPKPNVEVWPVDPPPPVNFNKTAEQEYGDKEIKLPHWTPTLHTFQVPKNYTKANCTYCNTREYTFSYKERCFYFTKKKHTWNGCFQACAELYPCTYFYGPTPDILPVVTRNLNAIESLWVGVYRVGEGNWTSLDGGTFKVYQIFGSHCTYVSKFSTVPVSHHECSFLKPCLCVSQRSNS
E coli Lon inh = E. coli protease La inhibition | P0A9M0 | purified E. coli Lon protease, fluorescence polarization | inhibition, % at 7.94 µM | 360,000 compounds, 0.42% hits | AID 602123; in the data active = inhibition above about 13%, passing the limit was not always enough
GLD-1 RNA inh = GLD-1-TGE RNA interaction inhibition (C. elegans); Q17339; purified GLD-1 + fluorescein TGE RNA, fluorescence polarization; inhibition, % at 5.96 µM; 320,000 compounds, 0.44% hits;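 active = percent inhibition above a per-plate cutoff, the plate mean of test compounds plus 3 SD, cut at about 30% in these data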
Of the large screens only hits and unclear results are named; the others gave an inactive call.

CCOc1ccc(CCNC(=O)COC(=O)c2ccc3c(c2)OCCO3)cc1OCC	none (no result: EBV gp42 block)
O=C(CSc1nnc(C2CC2)n1-c1ccccc1)N1CCCC1	none (no result: MEX-5 binding, Bcl-xL primary, EBV gp42 block)
CCOC(=O)c1cc(C#N)c(SCC(=O)O)[nH]c1=O	none
CCOC(=O)/C=c1\s/c(=C\c2ccc3cc(OC)ccc3c2)c(=O)n1CC(=O)NCC1CCCO1 (stereo unspecified)	MEX-5 binding -47.1
O=C1CSC(=S)N1/N=C/c1cc(Br)ccc1O	none (no result: EBV gp42 block, E coli Lon inh)
O=[N+]([O-])c1cccc(-c2ccc(C(=S)N3CCOCC3)o2)c1	none
N#CCN(CC#N)C(=O)C1c2ccccc2Oc2ccccc21	Bcl-xL primary active, GLD-1 RNA inh active (no result: EBV gp42 block)
COC(=O)C(=O)Nc1nnc(COc2ccccc2)s1	none
Cc1nc(SCC(=O)Nc2nc3ccccc3s2)c(C#N)c(C)c1C	none
C#CC[N+](C)(C)CCN1C(=O)C2C(c3ccccc3)C=CC(c3ccccc3)C2C1=O (stereo unspecified)	none
Cc1ccc(C)c(-c2nnc(NC(=O)Cc3ccccc3)o2)c1	none (no result: EBV gp42 block)
O=c1/c(=C/c2cn(-c3ccccc3)nc2-c2ccc(F)cc2)sc2nc3ccccc3n12	none (no result: MEX-5 binding, Bcl-xL primary, E coli Lon inh, GLD-1 RNA inh)
COc1ccc(N2C(=O)[C@@H]3[C@H](C2=O)[C@H]2c4ccccc4C=CN2[C@@H]3C(C)=O)cc1	Bcl-xL primary 34.0, EBV gp42 block 53.9 (no result: MEX-5 binding)
CC1(C(=O)NNC(=O)c2ccc(=O)oc2)CC1Br (stereo unspecified)	Bcl-xL primary 37
O=C(N/N=C/c1cnc(N2CCCCC2)s1)c1ccc(Cl)cc1	none
COc1cccc(CCNC(=O)CCc2nnc(-c3cc(C)oc3C)o2)c1	none (no result: EBV gp42 block)
CCN(CC)c1ccc(S(=O)(=O)N2CCOCC2)cc1NC(=O)CSc1n[nH]c(N)n1	none
CC12CCC(=O)CC1CCC1C2CCC2(C)C1CCC2(O)C(=O)CO (stereo unspecified)	none (no result: MEX-5 binding, Bcl-xL primary, EBV gp42 block, GLD-1 RNA inh)
Cc1ccc(C)n1-c1sccc1C(=O)O	MEX-5 binding -36.0 (no result: Bcl-xL primary, GLD-1 RNA inh)
Cc1ccc(NC2=Nc3ccccc3CC2)cc1	none
O=C(O)c1cccc(-n2cccc2/C=C2/NC(=O)N(c3cccc(Cl)c3)C2=O)c1	none (no result: MEX-5 binding)
CCN1/C(=C/c2ccc3cc(C)ccc3[n+]2CC)Sc2ccccc21	MEX-5 binding inconclusive, GLD-1 RNA inh 57
CC(C)c1ccc(C(O)P(=O)(OC2CCCCC2)OC2CCCCC2)cc1 (stereo unspecified)	Bcl-xL primary 35
NC(=O)COC(=O)C1c2ccccc2Oc2ccccc21	none (no result: EBV gp42 block)
CCOC(=O)c1cc(C#N)c(SCC(=O)c2cc(C#N)c(SC)nc2C)[nH]c1=O	Bcl-xL primary 102.9, GLD-1 RNA inh 76.9
Cc1ccc(C)c(OCCNc2ncccc2[N+](=O)[O-])c1	none (no result: EBV gp42 block)
CCS(=O)(=O)NCc1ccc2[nH]c3c(c2c1)CCCC3	Bcl-xL primary 59, GLD-1 RNA inh 40 (no result: E coli Lon inh)
O=C(O)c1ccc(-n2c(/C=C/c3cccc([N+](=O)[O-])c3)nc3ccccc3c2=O)cc1	none (no result: EBV gp42 block)
CC(=O)NNC(=O)c1csc(-c2csc(C)n2)n1	none (no result: MEX-5 binding)
Cc1cc(C)cc(NC(=S)NCc2ccc3[nH]c4c(c3c2)CCCC4)c1	none
COc1ccc(C(=O)O/N=C(/c2cccs2)C(C)(C)C)cc1	GLD-1 RNA inh 138
O=c1cc(-c2ccccc2Cl)oc2c(NS(=O)(=O)c3cc(Cl)cc(Cl)c3O)ccc(O)c12	MEX-5 binding -55
CCOc1ccc(C2OC34CCCCC3C(C#N)(C#N)C2(C#N)C(=N)O4)cc1OC (stereo unspecified)	MEX-5 binding -29.0, Bcl-xL primary 142.9, E coli Lon inh 34.3, GLD-1 RNA inh 130.4
COc1cccc(N2CC(NS(=O)(=O)c3cccnc3)CC2=O)c1 (stereo unspecified)	none (no result: EBV gp42 block)
O=C(Nc1cccc(Cl)c1)c1cc(N=Nc2ccc([N+](=O)[O-])cc2Cl)ccc1O	EBV gp42 block 79.0
CC1=Nc2ccccc2/C1=C\c1nc(-c2ccc(C(F)(F)F)cc2)oc1O	Bcl-xL primary 60 (no result: MEX-5 binding)
Clc1ccc(C2Nc3cccc4cccc(c34)N2)cc1	Bcl-xL primary 43.7 (no result: EBV gp42 block)
O=Cc1cnc(N2CCCCC2)s1	EBV gp42 block 111.5
O=C1c2ccccc2S(=O)(=O)c2cc(N3CCC(C(=O)N4CCCCC4)CC3)ccc21	MEX-5 binding inconclusive (no result: EBV gp42 block, E coli Lon inh)
O=C(Cc1cccc(C(F)(F)F)c1)OCN1C(=O)c2ccccc2C1=O	none (no result: EBV gp42 block)
O=C1NN(c2ccccc2)C(=O)/C1=C/c1ccc(-c2ccc(C(=O)O)cc2)o1	none (no result: EBV gp42 block)
COc1ccc(C2CC(c3ccccc3)Nc3nc(NC(=O)c4cccs4)nn32)cc1 (stereo unspecified)	none
Cc1cc(C(F)(F)F)c(C#N)c(SCC(=O)Nc2nc3ccccc3s2)n1	Bcl-xL primary 37.3
Cc1c(N=C2N=C(NC(=O)c3ccc(F)cc3)c3ccccc32)c(=O)n(-c2ccccc2)n1C	EBV gp42 block 116
CC(C)OC(=O)C[N+](C)(C)CCN1C(=O)C2C(c3ccccc3)C=CC(c3ccccc3)C2C1=O (stereo unspecified)	GLD-1 RNA inh 55
O=[N+]([O-])c1cc(-c2ccc(C(=S)N3CCOCC3)o2)ccc1Cl	Bcl-xL primary 36.6
Cc1ccc(C2C3=C(CCCC3=O)Nc3[nH]c(=S)[nH]c(=O)c32)cc1 (stereo unspecified)	EBV gp42 block 82.4
O=C(CNS(=O)(=O)c1ccc([N+](=O)[O-])cc1)N/N=C/c1ccc(O)cc1O	MEX-5 binding -57.0 (no result: EBV gp42 block)
Cc1ccc2cc(CN(CCO)Cc3nnnn3Cc3ccc(F)cc3)c(=O)[nH]c2c1	none
N=c1oc2cc(O)ccc2cc1C(=O)Nc1nc2ccccc2s1	EBV gp42 block 54
O=C(COC(=O)c1c2c(nc3ccccc13)/C(=C/c1ccco1)CC2)NC1CCCC1	EBV gp42 block 83 (no result: Bcl-xL primary, GLD-1 RNA inh)
O=C1CSC(=S)N1/N=C/c1ccc(O)c(O)c1O	MEX-5 binding -88, Bcl-xL primary 66, EBV gp42 block 70
Cc1ccc(C)c(NC(=O)Nc2ccc3c(c2)OCO3)c1	none (no result: EBV gp42 block)
O=c1[nH]c2cc3c(cc2cc1CN(Cc1ccc2c(c1)OCO2)Cc1nnnn1CC1CCCO1)OCO3 (stereo unspecified)	Bcl-xL primary 70, GLD-1 RNA inh 65
Cc1cccn2c(=O)c3cc(C(=O)N(C)C)n(C)c3nc12	Bcl-xL primary 32.1
Cn1c(=O)c(Nc2ccc(Cl)cc2)c2c3c(cccc31)C(=O)c1ccccc1-2	MEX-5 binding -41, Bcl-xL primary active, EBV gp42 block 176, GLD-1 RNA inh 172 (no result: E coli Lon inh)
O=C(COC(=O)CCc1c[nH]c(=O)[nH]1)Nc1ccccc1	E coli Lon inh 24.0 (no result: MEX-5 binding)
CC(=O)N1CCN(c2nc(CC(C)C)c3c(c2C#N)CCC3)CC1	Bcl-xL primary 166, GLD-1 RNA inh 157
Clc1ccc2c(c1)C1OCCC1C(c1ccco1)N2 (stereo unspecified)	Bcl-xL primary 32
Oc1ccc2ccccc2c1C=Nc1ccc(Cl)cn1	EBV gp42 block 82
CC(NC(=O)c1cc(F)c(F)cc1Cl)C1CC2CCC1C2 (stereo unspecified)	Bcl-xL primary 41 (no result: EBV gp42 block)
O=C(O)c1ccc(-n2c(/C=C/c3ccccc3)nc3ccccc3c2=O)cc1	Bcl-xL primary 30 (no result: EBV gp42 block)
COc1ccc2nc(C)cc(N3CCOCC3)c2c1	EBV gp42 block 84
